# Reference: PubChem BioAssay (NCATS)
# Records with an inconclusive call do not appear. A number with no mark means an inactive call. Active and inactive are the calls of the source. Calls follow the shape of the full dose curve.
# Target: Peroxisome proliferator-activated receptor delta (Homo sapiens) (UniProt Q03181)
# Experiment: qHTS assay for small molecule agonists of peroxisome proliferator-activated receptor delta signaling (AID 588534);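 also: 0% = DMSO basal wells and 100% = positive control agonist at 10 µM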
# Conditions: HEK293T PPARdelta-UAS-bla, beta-lactamase ratio, 18 h; series mostly up to 76.7 µM; activation: at the top concentration
# Procedure, shortened: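 Reporter cells were plated and held 5 hrs at 37 C before compounds were added. After 18 hrs at 37 C, CCF4 dye was loaded for 2 hrs at RT and fluorescence measured.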
# Sequence of Peroxisome proliferator-activated receptor delta (Homo sapiens) (Q03181 whole entry, looked up): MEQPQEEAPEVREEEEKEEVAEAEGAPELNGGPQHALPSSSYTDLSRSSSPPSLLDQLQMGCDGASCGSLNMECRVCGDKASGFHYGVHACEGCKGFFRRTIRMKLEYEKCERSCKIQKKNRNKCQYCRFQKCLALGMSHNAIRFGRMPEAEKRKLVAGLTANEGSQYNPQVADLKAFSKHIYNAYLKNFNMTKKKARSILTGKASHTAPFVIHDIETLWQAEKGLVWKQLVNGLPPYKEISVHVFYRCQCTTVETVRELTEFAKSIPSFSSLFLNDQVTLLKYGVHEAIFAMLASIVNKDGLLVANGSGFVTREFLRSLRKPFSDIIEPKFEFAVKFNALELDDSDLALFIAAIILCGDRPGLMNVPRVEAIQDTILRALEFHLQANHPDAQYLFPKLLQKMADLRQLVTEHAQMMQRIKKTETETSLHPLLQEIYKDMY
Structure (SMILES),activation [%],outcome
CCCCCCCCCCCCCCCCCC(=O)OC[C@@H](O)[C@H]1OC[C@H](O)[C@H]1O,4.06,
CC1(C)C(=O)N(Br)C(=O)N1Br,2.37,
CCCCCCc1ccc(-c2ccc(C#N)cc2)cc1,14.4,
Cn1sccc1=O,-1.8,
CC(COCC(C)OC(=O)c1ccccc1)OC(=O)c1ccccc1 (centres undefined),6.54,
O=C(O)c1ccc(O)cc1O,,inactive
NCCCCCCCCCCC(=O)O,1.71,
OCl,3.6,
COC(=O)c1ccccc1S(=O)(=O)NC(=O)Nc1nc(OC(F)F)cc(OC(F)F)n1,4,
BrC1CCC(Br)C(Br)CCC(Br)C(Br)CCC1Br (centres undefined),1.74,
NN(c1ccccc1)c1ccccc1,-4.89,
O=C(O)CCSSCCC(=O)O,5.09,
O=C1OC(=O)c2c(Cl)c(Cl)c(Cl)c(Cl)c21,,inactive
C/C=C1\CC2C=CC1C2 (centres undefined),6.39,
